Bioassay records from PubChem BioAssay.
JMJD2A Tudor inh = qHTS Assay for Inhibitors of JMJD2A-Tudor Domain. AID 504339, 2011. 390,000 compounds, 4.4% hits. AlphaScreen JMJD2A-Tudor / H3K4me3 peptide binding. Lysine-specific demethylase 4A (Homo sapiens), O75164. Potency, µM (titrated, usually from 114 µM), without a hit: at the highest dose activity change, negative = inhibition, usual class: inhibitors; also: % is scaled to controls: 0 for no effect and ±100 for the full control effect; nearly all actives have a fitted effect of over 50% in size
BAZ2B inh = qHTS Assay for Inhibitors of BAZ2B | Bromodomain adjacent to zinc finger domain protein 2B (Homo sapiens), Q9UIF8 | AlphaScreen BAZ2B-H3K14Ac peptide displacement | Potency, µM (doses to about 114 µM), without a hit: at the top dose activity change, negative = inhibition, usual class: inhibitors | 360,000 compounds, 4.4% hits; also: % is scaled to controls: 0 for no effect and ±100 for the full control effect; nearly all actives have a fitted effect of over 60% in size
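AlphaScreen displacement: compounds (up to 110uM) incubated 30 min at room temperature with a preformed 50 nM BAZ2B/50 nM biotinylated H3K14Ac peptide complex in PBS pH 7.4 with Tween-20. Donor and acceptor beads at 10 ug/mL final added, 20 min light-protected before reading.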
GLS inhibitor = qHTS for Inhibitors of Glutaminase (GLS); GLS enzymatic activity, qHTS titration; Potency, µM (highest dose often 45.5 µM), for the others: at the top dose activity change, negative = inhibition, usual class: inhibitors; 410,000 compounds, 0.21% hits; AID 624170, 2012; also: % is scaled to controls: 0 for no effect and ±100 for the full control effect
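Human kidney-isoform GLS in 45 mM KH2PO4 pH 8.2, 0.02% Tween-20, with compound, started with 1mM L-Glutamine (added stock). Glutamate oxidase/HRP/Amplex red coupled fluorescence read at start and after 30 min at RT.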
HP1b chromo inh = HTS for Inhibitors of HP1-beta Chromodomain Interactions with Methylated Histone Tails | Potency, µM (highest dose often 114 µM), for inactives: at the highest dose activity change, negative = inhibition, actives largely listed as inhibitors | 390,000 compounds, 0.56% hits | AlphaScreen HP1-beta / biotin-H3K9me3 peptide binding | AID 540317, 2011; also: nearly all actives have a fitted effect of over 70% in size
Target sequence (P83916 whole entry, looked up): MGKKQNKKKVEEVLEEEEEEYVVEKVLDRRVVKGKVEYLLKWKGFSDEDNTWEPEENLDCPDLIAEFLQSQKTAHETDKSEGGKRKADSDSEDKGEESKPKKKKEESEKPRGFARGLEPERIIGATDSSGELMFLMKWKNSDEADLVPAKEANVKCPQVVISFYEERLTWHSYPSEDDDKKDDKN
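HP1-beta protein (50 nM final) preincubated 30 min at room temperature with biotinylated H3(1-18)K9me3 peptide (50 nM) in PBS pH 7.4, 0.01% Tween-20, then compound added for 30 min. AlphaScreen streptavidin donor/nickel chelate acceptor beads (10 ug/mL final), 30 min dark, luminescence read.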
G9a block = qHTS Assay for Inhibitors of Histone Lysine Methyltransferase G9a | 350,000 compounds, 8.8% hits | Potency, µM (series often up to 102 µM), for inactives: top-dose activity, negative = inhibition, most hits filed as inhibitors | G9a H3K9 monomethylation, AlphaScreen, 2 h; also: % is scaled to controls: 0 for no effect and ±100 for the full control effect; nearly all actives have a fitted effect of over 75% in size
Target sequence (Q96KQ7 913-1193 limits assumed): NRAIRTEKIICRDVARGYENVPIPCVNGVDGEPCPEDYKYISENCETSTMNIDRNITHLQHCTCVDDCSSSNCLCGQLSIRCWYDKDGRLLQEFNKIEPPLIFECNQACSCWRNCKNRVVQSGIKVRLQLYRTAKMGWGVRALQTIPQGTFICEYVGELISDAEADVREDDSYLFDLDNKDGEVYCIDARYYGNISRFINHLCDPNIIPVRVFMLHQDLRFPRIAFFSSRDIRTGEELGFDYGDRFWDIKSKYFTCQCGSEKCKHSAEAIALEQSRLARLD
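G9a (20 nM) was preincubated 15 min with compound, then reacted 2 h at room temperature with 500 nM biotin-H3K9 peptide and 20 µM SAM. Monomethyl-H3K9 detected by AlphaScreen using anti-H3K9me1 antibody.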
Active calls of the source: *; [ ] = another dose, or the depositor's remark. A selection: hits, their analogues and other compounds. The true share with any hit is near 10%. Calls follow the shape of the dose curve; as a rule, active = well fitted curve in the direction sought with a large enough effect; inconclusive = small, poorly fitted or top-dose-only effect, or another doubt; inactive = no such curve, though single readings can be large; an effect the other way counts as inactive or inconclusive. Potency is read from the fitted curve at half-maximal effect.

Cc1ccc(NC(=O)CSc2n[nH]c(-c3ccccn3)n2)cc1 was read as JMJD2A Tudor inh 4µM*, BAZ2B inh 4µM*, GLS inhibitor -2%, HP1b chromo inh 58% and G9a block 8%[59 µM].
Cc1ccc2c(c1)N(C(=O)CSc1nncn1C)C(C)(C)c1ssc(=S)c1-2 was read as JMJD2A Tudor inh 79µM*, GLS inhibitor 6%, HP1b chromo inh -33% and G9a block 14µM*.
COc1ccc(CCNc2nc3c(c(=O)n(C)c(=O)n3C)n2Cc2ccc(F)cc2)cc1OC was read as JMJD2A Tudor inh -21%, BAZ2B inh -21%, GLS inhibitor 14%, HP1b chromo inh 16% and G9a block -2%[59 µM].
`CCCOc1ccc(C2/C(=C(/O)c3ccc(F)cc3)C(=O)C(=O)N2CCCN(C)C)cc1` (stereo unspecified) gave JMJD2A Tudor inh -13%, BAZ2B inh 3%, GLS inhibitor 7%, HP1b chromo inh 18% and G9a block 40µM*.
Cc1ccc(S(=O)(=O)NCCC(=O)N2CCC(Cc3ccccc3)CC2)cc1 was read as JMJD2A Tudor inh -9%, BAZ2B inh 11%, GLS inhibitor 0%, HP1b chromo inh 45% and G9a block 19%[0.501 µM].
`COc1cc2c(cc1OC)CN(CCC(=O)c1ccc(Br)cc1)CC2` gave JMJD2A Tudor inh inconclusive, BAZ2B inh -23%, GLS inhibitor inconclusive, HP1b chromo inh -13% and G9a block 14µM*.
Screening CCCC(C)c1nnc(NC(=O)C(=O)OCC)s1 (stereo unspecified) returned JMJD2A Tudor inh 18µM*, BAZ2B inh 56µM*, GLS inhibitor -15%, HP1b chromo inh inconclusive and G9a block inconclusive.
Screening Cc1ccc(S(=O)(=O)c2cn(Cc3ccccc3Cl)c3ccc(F)cc3c2=O)cc1 returned JMJD2A Tudor inh 1%, BAZ2B inh -3%, GLS inhibitor -6%, HP1b chromo inh 36% and G9a block 6%[59 µM].
CCN(CC)c1ccc(C=Nc2ccc(C)cc2C)c(O)c1 was read as JMJD2A Tudor inh -10%, BAZ2B inh -15%, GLS inhibitor 3% and HP1b chromo inh 33%.
`CSC1=NC(C)(C)C=C(/C=C/c2c(Cl)cccc2Cl)N1` gave JMJD2A Tudor inh -14%, BAZ2B inh -30%, GLS inhibitor -17%, HP1b chromo inh 37% and G9a block 40µM*.
Screening O=C(CI)Nc1cccc2cccnc12 returned JMJD2A Tudor inh 20µM* and HP1b chromo inh -20%.
COc1cc(/C=N/NC(=O)c2cccc(NC(=O)c3ccccc3)c2)ccc1O was read as JMJD2A Tudor inh -16%, BAZ2B inh -14%, GLS inhibitor -2%, HP1b chromo inh 57% and G9a block 17%.
COc1ccc(NC(=O)Cc2csc(NC(=O)Nc3ccccc3OC)n2)c(OC)c1 was read as JMJD2A Tudor inh inconclusive, BAZ2B inh inconclusive, GLS inhibitor 5%, HP1b chromo inh -16% and G9a block 50µM*.
Screening CC(C)CCn1c(Oc2ccccc2F)nc2c1c(=O)n(C)c(=O)n2C returned JMJD2A Tudor inh -26%, BAZ2B inh inconclusive, GLS inhibitor 1%, HP1b chromo inh 26% and G9a block -9%[59 µM].
For COc1ccc(NC(=O)CSc2nc(-c3ccco3)nc3cc(=O)[nH]n23)cc1Cl the results were JMJD2A Tudor inh 45µM*, BAZ2B inh 79µM*, GLS inhibitor -18%, HP1b chromo inh -3% and G9a block 8%.
Screening COc1cc(CNCCN2CCOCC2)ccc1OCC(=O)NC(C)(C)C returned JMJD2A Tudor inh 1%, BAZ2B inh -18%, GLS inhibitor -14%, HP1b chromo inh 44% and G9a block inconclusive.
`COc1ccccc1C(=O)Nc1nc2ccccc2s1` gave JMJD2A Tudor inh -4%, BAZ2B inh 38%, GLS inhibitor -6%, HP1b chromo inh 39% and G9a block 5%[0.501 µM].
